Laboratory results: PubChem BioAssay (EPA / NIEHS)
Records with an inconclusive call do not appear. The source made the active and inactive calls. The calls were made as follows, unless noted: active = hit-call score of the fitted dose curve at least 0.9, where 1 is the maximum; inactive = score below 0.9.

Columns and labels:
[1] = target: human Vitamin D Receptor (VDR), VDR (gene 7421) (UniProt P11473); assay: ATG_VDR_TRANS: Attagene TRANS-FACTORIAL HepG2 Assay for human Vitamin D Receptor (VDR) (AID 2283022; active = hit-call score of the fitted dose curve at least 0.9, where 1 is the maximum)
In short: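 Multiplexed TRANS reporter in HepG2; 24 h treatment; reporter mRNA by RT-PCR plus capillary electrophoresis; upregulation scored relative to DMSO.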

[2] = read-out: Interleukin-8 (IL8), CXCL8 (gene 3576); assay: BSK_3C_IL8: BioMAP Diversity Plus: 3C Assay for Interleukin-8 (IL8) Biomarker Activity (AID 2283020); conditions: primary human endothelial cells (HUVEC); actives raise or lower the signal
In short: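 Primary human umbilical vein endothelial cells (3C system) were exposed to test chemical for 24 h, then IL-8 was quantified by ELISA. Responses were fitted bidirectionally against DMSO vehicle as baseline.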

[3] = BSK_3C_SRB: Viability Assessment in the BioMAP Diversity Plus: 3C Assay (AID 2283023); conditions: primary human endothelial cells (HUVEC);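 also: fitted both ways against DMSO so a hit may be signal rise or drop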
In short: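 Overt cytotoxicity is gauged in parallel confluent HUVEC cultures by SRB total-protein staining at the time of biomarker measurement, 24 h after dosing. Gain or loss of signal is fitted versus DMSO.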

[4] = read-out: Matrix Metallopeptidase 1 (MMP1), MMP1 (gene 4312); assay: BSK_BE3C_MMP1: BioMAP Diversity Plus: BE3C Assay for Matrix Metallopeptidase 1 (MMP1) Biomarker Activity (AID 2283024); conditions: primary human bronchial epithelial cells; actives raise or lower the signal
In short: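 Primary human bronchial epithelial cells were dosed with test chemicals, and MMP1 levels were measured by ELISA 24 h later. Data were fitted bidirectionally against DMSO as the negative control and activity baseline.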

[5] = BSK_3C_Vis: BioMAP Diversity Plus: 3C Assay for Morphology Visualization (AID 2283025); conditions: primary human endothelial cells (HUVEC);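 also: fitted both ways so gain or loss versus DMSO counts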
In short: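 Human umbilical vein endothelial cells in the 3C system were imaged by light microscopy 24 h after chemical dosing to record cell morphology. Activity was fitted bidirectionally against DMSO as negative control and baseline; the endpoint serves as a background control.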

[6] = read-out: Pselectin, SELP (gene 6403); assay: BSK_4H_Pselectin: BioMAP Diversity Plus: 4H Assay for Pselectin Biomarker Activity (AID 2283026); conditions: primary human endothelial cells (HUVEC); actives raise or lower the signal
In short: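 Primary human umbilical vein endothelial cells were exposed to test chemical for 24 h, then cell-surface P-selectin was quantified by ELISA. Activity was fitted bidirectionally against DMSO as negative control and baseline.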

[7] = BSK_4H_SRB: Viability Assessment in the BioMAP Diversity Plus: 4H Assay (AID 2283027); conditions: primary human endothelial cells (HUVEC);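 also: cells exposed to compound for 24 h before staining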;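 as to AC50: curves fitted both ways versus DMSO so AC50 may be loss or gain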
In short: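 Human umbilical vein endothelial cells, 24 h after chemical dosing; total protein measured by 0.1% sulforhodamine B staining after 10% TCA fixation, read at 560 nm. Bidirectional fitting against DMSO.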

[8] = BSK_BE3C_SRB: Viability Assessment in the BioMAP Diversity Plus: BE3C Assay (AID 2283028); conditions: primary human bronchial epithelial cells;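 as to AC50: fitted both ways so AC50 may mark signal gain or loss versus DMSO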
In short: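 SRB total-protein staining (0.1%, after TCA fixation) of chemically dosed human bronchial epithelial primary cells at 24 h; DMSO serves as the negative control for bidirectional curve fitting.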

[9] = read-out: Thrombomodulin, THBD (gene 7056); assay: BSK_3C_Thrombomodulin: BioMAP Diversity Plus: 3C Assay for Thrombomodulin Biomarker Activity (AID 2283029); conditions: primary human endothelial cells (HUVEC); actives raise or lower the signal
In short: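 Primary human umbilical vein endothelial cells (3C system) were exposed to chemical for 24 h, then thrombomodulin levels were measured by ELISA. Activity was fitted bidirectionally against the DMSO negative control as baseline.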

[10] = read-out: Urokinase-type plasminogen activator receptor (uPAR), PLAUR (gene 5329); assay: BSK_4H_uPAR: BioMAP Diversity Plus: 4H Assay for Urokinase-type plasminogen activator receptor (uPAR) Biomarker Activity (AID 2283030); conditions: primary human endothelial cells (HUVEC); actives raise or lower the signal
In short: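 Endpoint derived via bidirectional curve fitting against DMSO baseline; readout was ELISA detection of uPAR on umbilical vein endothelial cells at 24 h post-treatment, with SRB-stained parallel cultures assessing cytotoxicity.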

[11] = read-out: Vascular endothelial growth factor receptor 2 (Homo sapiens) (UniProt P35968); assay: BSK_4H_VEGFRII: BioMAP Diversity Plus: 4H Assay for Vascular endothelial growth factor receptor 2 (VEGFR2) Biomarker Activity (AID 2283031); conditions: primary human endothelial cells (HUVEC); actives raise or lower the signal
In short: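 In this multiplexed HUVEC system, biomarker ELISA was performed after 24 h chemical exposure. Parallel SRB staining (TCA fixation, 560 nm) tracked cytotoxicity; DMSO served as baseline.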

[12] = read-out: Human Leukocyte Antigen - DR isotype (HLADR), HLA-DRA (gene 3122); assay: BSK_BE3C_HLADR: BioMAP Diversity Plus: BE3C Assay for Human Leukocyte Antigen - DR isotype (HLADR) Biomarker Activity (AID 2283032); conditions: primary human bronchial epithelial cells; actives raise or lower the signal
In short: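 Human primary bronchial epithelial cells in the BE3C system were exposed to chemicals for 24 h, after which HLA-DR levels were quantified by ELISA. Activity was fitted bidirectionally, gain or loss of signal, against DMSO as negative control and baseline.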

[13] = read-out: Vascular cell adhesion molecule 1 (VCAM1), VCAM1 (gene 7412); assay: BSK_4H_VCAM1: BioMAP Diversity Plus: 4H Assay for Vascular cell adhesion molecule 1 (VCAM1) Biomarker Activity (AID 2283033); conditions: primary human endothelial cells (HUVEC); actives raise or lower the signal
In short: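 Primary human umbilical vein endothelial cells were exposed to chemicals for 24 h, after which VCAM-1 was quantified by ELISA. Responses were fitted bidirectionally against DMSO as negative control and activity baseline.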

[14] = read-out: Interferon-gamma inducible Protein 10 (IP10), CXCL10 (gene 3627); assay: BSK_BE3C_IP10: BioMAP Diversity Plus: BE3C Assay for Interferon-gamma inducible Protein 10 (IP10) Biomarker Activity (AID 2283034); conditions: primary human bronchial epithelial cells; actives raise or lower the signal
In short: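 Human primary bronchial epithelial cells were exposed to chemicals for 24 hours, after which IP-10 levels were measured by ELISA. Data were fitted bidirectionally against DMSO, which served as the negative control and activity baseline.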

[15] = read-out: Monokine induced gamma interferon (MIG), CXCL9 (gene 4283); assay: BSK_BE3C_MIG: BioMAP Diversity Plus: BE3C Assay for Monokine induced gamma interferon (MIG) Biomarker Activity (AID 2283035); conditions: primary human bronchial epithelial cells; actives raise or lower the signal
In short: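 Primary human bronchial epithelial cells treated for 24 h; MIG levels measured by ELISA, fitted bidirectionally versus DMSO. Parallel SRB total-protein staining assessed cytotoxicity.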

[16] = read-out: Transforming growth factor beta 1 (TGFb1), TGFB1 (gene 7040); assay: BSK_BE3C_TGFb1: BioMAP Diversity Plus: BE3C Assay for Transforming growth factor beta 1 (TGFb1) Biomarker Activity (AID 2283036); conditions: primary human bronchial epithelial cells; actives raise or lower the signal
In short: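 Human primary bronchial epithelial cells (BE3C system) were dosed with chemical and TGF-b1 levels measured by ELISA at 24 h. Activity was fitted bidirectionally relative to DMSO negative control as baseline.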

[17] = read-out: Plasminogen activator inhibitor-1 (PAI1), SERPINE1 (gene 5054); assay: BSK_BE3C_PAI1: BioMAP Diversity Plus: BE3C Assay for Plasminogen activator inhibitor-1 (PAI1) Biomarker Activity (AID 2283037); conditions: primary human bronchial epithelial cells; actives raise or lower the signal
In short: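 Human primary bronchial epithelial cells were exposed to chemical for 24 h, then PAI-1 was quantified by ELISA. Activity was fitted bidirectionally relative to the DMSO negative control baseline.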

[18] = read-out: urokinase plasminogen activator (uPA), PLAU (gene 5328); assay: BSK_BE3C_uPA: BioMAP Diversity Plus: BE3C Assay for urokinase plasminogen activator (uPA) Biomarker Activity (AID 2283038); conditions: primary human bronchial epithelial cells; actives raise or lower the signal
In short: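 Using confluent primary human lung bronchial epithelial cultures, we dosed chemicals, waited 24 h, then ran a uPA ELISA, fitting bidirectionally against DMSO.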

[19] = read-out: Urokinase-type plasminogen activator receptor (uPAR), PLAUR (gene 5329); assay: BSK_BE3C_uPAR: BioMAP Diversity Plus: BE3C Assay for Urokinase-type plasminogen activator receptor (uPAR) Biomarker Activity (AID 2283039); conditions: primary human bronchial epithelial cells; actives raise or lower the signal
In short: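 Primary human bronchial epithelial cells were dosed with chemical and harvested 24 h later; uPAR was quantified by ELISA. Activity was fitted bidirectionally against DMSO as negative control and baseline.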

Measured: AC50

human Vitamin D Receptor (VDR), VDR (gene 7421), sequence (P11473 whole entry, looked up): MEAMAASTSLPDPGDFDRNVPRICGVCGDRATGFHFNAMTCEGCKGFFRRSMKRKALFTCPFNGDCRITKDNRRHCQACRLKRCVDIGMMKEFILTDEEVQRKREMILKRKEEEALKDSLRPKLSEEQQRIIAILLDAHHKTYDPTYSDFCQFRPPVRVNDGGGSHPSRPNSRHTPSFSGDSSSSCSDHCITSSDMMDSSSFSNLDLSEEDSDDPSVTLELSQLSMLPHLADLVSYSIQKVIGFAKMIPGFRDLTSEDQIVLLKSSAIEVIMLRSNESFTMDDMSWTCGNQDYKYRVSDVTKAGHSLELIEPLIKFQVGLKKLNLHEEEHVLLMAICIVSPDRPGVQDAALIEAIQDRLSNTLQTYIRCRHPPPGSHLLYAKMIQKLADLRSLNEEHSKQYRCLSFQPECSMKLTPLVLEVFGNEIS

C/C(=N\NC(=O)Nc1cc(F)cc(F)c1)c1ncccc1C(=O)O
inactive: [1]

N#Cc1ccc(O)cc1
inactive: [1]

Clc1ccc(Oc2ccccc2)cc1
inactive: [1]

COP(=O)(O)OC
inactive: [2] | [3] | [4] | [5] | [6] | [7] | [8] | [9] | [10] | [11] | [12] | [13] | [14] | [15] | [16] | [17] | [18] | [19]

OCC1CO1 (configuration not stated)
inactive: [2] | [3] | [4] | [5] | [7] | [8] | [9] | [10] | [11] | [12] | [13] | [14] | [15] | [16] | [17] | [18] | [19]

O=S1(=O)OCC2C(CO1)C1(Cl)C(Cl)=C(Cl)C2(Cl)C1(Cl)Cl (configuration not stated)
inactive: [2] | [4] | [5] | [8] | [9] | [12] | [14] | [15] | [16] | [17] | [18] | [19]
active: [3] 20 µM | [7] 12.3 µM | [10] 9.1 µM | [13] 20 µM

CCCCN(CCCC)N=O
inactive: [2] | [3] | [5] | [7] | [8] | [9] | [10] | [11] | [12] | [13] | [14] | [15] | [16] | [17] | [18] | [19]

O=S(=O)(c1ccc(O)cc1)c1ccc(O)cc1
inactive: [1]

Nc1ccc2ccccc2c1
inactive: [2] | [3] | [5] | [6] | [7] | [8] | [9] | [10] | [12] | [13] | [14] | [15] | [16] | [17] | [18] | [19]
active: [4] 2.92 µM

Cc1ccc2c(c1N)C(=O)c1ccccc1C2=O
inactive: [2] | [4] | [6] | [7] | [8] | [9] | [10] | [13] | [14] | [15] | [16] | [17] | [18] | [19]
active: [3] 4.25 µM | [5] 13.6 µM | [12] 5.4 µM

CCCCOCC1CO1 (configuration not stated)
inactive: [1]

CC(C)(C)N(NC(=O)c1ccc(Cl)cc1)C(=O)c1ccccc1
inactive: [1]

CCOP(=O)(O)C(N)=O
inactive: [1]

c1ccc2c(c1)Nc1ccccc1S2
inactive: [2] | [3] | [4] | [5] | [7] | [8] | [9] | [10] | [12] | [13] | [14] | [15] | [16] | [17] | [18] | [19]

CCOP(=S)(OCC)SCSc1ccc(Cl)cc1
inactive: [2] | [3] | [4] | [5] | [7] | [8] | [9] | [10] | [11] | [12] | [14] | [15] | [16] | [17] | [18] | [19]
active: [6] 12.6 µM | [13] 6.58 µM

CO/N=C(/C(=O)OC)c1ccccc1COc1ccccc1C
inactive: [1]

CC(C)(C)c1ccc(O)cc1
inactive: [2] | [3] | [5] | [6] | [7] | [8] | [9] | [10] | [11] | [12] | [13] | [14] | [15] | [16] | [17] | [18] | [19]

CCN(CC)C1CCCCC1
inactive: [1]

COP(=O)(CCC(=O)NCO)OC
inactive: [2] | [3] | [6] | [7] | [8] | [9] | [10] | [11] | [12] | [13] | [14] | [15] | [17] | [18] | [19]

O=c1ssc(Cl)c1Cl
inactive: [9]
active: [2] 7.48 µM | [3] 5.07 µM | [5] 4.24 µM | [7] 5.42 µM | [8] 5.34 µM | [10] 7.3 µM | [12] 8.51 µM | [13] 3.91 µM | [14] 3.38 µM | [15] 12.6 µM | [16] 14.8 µM | [17] 11.7 µM | [18] 9.31 µM | [19] 12.2 µM

Nc1ccc(Cl)cc1
inactive: [2] | [3] | [4] | [5] | [7] | [8] | [9] | [10] | [12] | [13] | [14] | [15] | [16] | [17] | [18] | [19]
